# Source: PubChem (National Center for Advancing Translational Sciences (NCATS))
# ALOX12 inh = Primary qHTS assay for inhibitors of human arachidonate 12S-lipoxygenase (ALOX12): Round 2; 580,000 tested, 1.1% active; purified 12hLO, xylenol orange hydroperoxide absorbance; Polyunsaturated fatty acid lipoxygenase ALOX12 (Homo sapiens), P18054; Potency, µM (series often up to 108 µM), usual class: inhibitors
#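 Hydroperoxide product was detected by ferrous iron/xylenol orange as the 573 to 405 nm absorbance ratio. Arachidonic acid at 40 uM (final) was turned over for 30 min at room temperature by 150 nM human 12hLO, pH 7.0 Hepes buffer, after 15 min compound preincubation.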
# JMJD2A Tudor inh = qHTS Assay for Inhibitors of JMJD2A-Tudor Domain | Potency, µM (highest dose often 114 µM), hits mostly inhibitors | AlphaScreen JMJD2A-Tudor / H3K4me3 peptide binding | 390,000 tested, 4.4% active; further: nearly all actives have a fitted effect of over 50% in size
# PLK1 PBD block = qHTS for Inhibitors of PLK1-PDB (polo-like kinase 1 - polo-box domain): Primary Screen | Serine/threonine-protein kinase PLK1 (Homo sapiens), P53350 | Plk1 PBD binding of FITC phosphopeptide, fluorescence polarization | Potency, µM, most hits filed as inhibitors | 360,000 tested, 2.8% active | AID 720504, 2013; further: series mostly up to about 57 µM; nearly all actives have a fitted effect of over 65% in size
# BAZ2B block = qHTS Assay for Inhibitors of BAZ2B | Bromodomain adjacent to zinc finger domain protein 2B (Homo sapiens), Q9UIF8 | AlphaScreen BAZ2B-H3K14Ac peptide displacement | Potency, µM (doses to about 114 µM), actives largely listed as inhibitors | 360,000 tested, 4.4% active; further: nearly all actives have a fitted effect of over 60% in size
# Target sequence (Q9UIF8 whole entry, looked up, the tested form may be a part): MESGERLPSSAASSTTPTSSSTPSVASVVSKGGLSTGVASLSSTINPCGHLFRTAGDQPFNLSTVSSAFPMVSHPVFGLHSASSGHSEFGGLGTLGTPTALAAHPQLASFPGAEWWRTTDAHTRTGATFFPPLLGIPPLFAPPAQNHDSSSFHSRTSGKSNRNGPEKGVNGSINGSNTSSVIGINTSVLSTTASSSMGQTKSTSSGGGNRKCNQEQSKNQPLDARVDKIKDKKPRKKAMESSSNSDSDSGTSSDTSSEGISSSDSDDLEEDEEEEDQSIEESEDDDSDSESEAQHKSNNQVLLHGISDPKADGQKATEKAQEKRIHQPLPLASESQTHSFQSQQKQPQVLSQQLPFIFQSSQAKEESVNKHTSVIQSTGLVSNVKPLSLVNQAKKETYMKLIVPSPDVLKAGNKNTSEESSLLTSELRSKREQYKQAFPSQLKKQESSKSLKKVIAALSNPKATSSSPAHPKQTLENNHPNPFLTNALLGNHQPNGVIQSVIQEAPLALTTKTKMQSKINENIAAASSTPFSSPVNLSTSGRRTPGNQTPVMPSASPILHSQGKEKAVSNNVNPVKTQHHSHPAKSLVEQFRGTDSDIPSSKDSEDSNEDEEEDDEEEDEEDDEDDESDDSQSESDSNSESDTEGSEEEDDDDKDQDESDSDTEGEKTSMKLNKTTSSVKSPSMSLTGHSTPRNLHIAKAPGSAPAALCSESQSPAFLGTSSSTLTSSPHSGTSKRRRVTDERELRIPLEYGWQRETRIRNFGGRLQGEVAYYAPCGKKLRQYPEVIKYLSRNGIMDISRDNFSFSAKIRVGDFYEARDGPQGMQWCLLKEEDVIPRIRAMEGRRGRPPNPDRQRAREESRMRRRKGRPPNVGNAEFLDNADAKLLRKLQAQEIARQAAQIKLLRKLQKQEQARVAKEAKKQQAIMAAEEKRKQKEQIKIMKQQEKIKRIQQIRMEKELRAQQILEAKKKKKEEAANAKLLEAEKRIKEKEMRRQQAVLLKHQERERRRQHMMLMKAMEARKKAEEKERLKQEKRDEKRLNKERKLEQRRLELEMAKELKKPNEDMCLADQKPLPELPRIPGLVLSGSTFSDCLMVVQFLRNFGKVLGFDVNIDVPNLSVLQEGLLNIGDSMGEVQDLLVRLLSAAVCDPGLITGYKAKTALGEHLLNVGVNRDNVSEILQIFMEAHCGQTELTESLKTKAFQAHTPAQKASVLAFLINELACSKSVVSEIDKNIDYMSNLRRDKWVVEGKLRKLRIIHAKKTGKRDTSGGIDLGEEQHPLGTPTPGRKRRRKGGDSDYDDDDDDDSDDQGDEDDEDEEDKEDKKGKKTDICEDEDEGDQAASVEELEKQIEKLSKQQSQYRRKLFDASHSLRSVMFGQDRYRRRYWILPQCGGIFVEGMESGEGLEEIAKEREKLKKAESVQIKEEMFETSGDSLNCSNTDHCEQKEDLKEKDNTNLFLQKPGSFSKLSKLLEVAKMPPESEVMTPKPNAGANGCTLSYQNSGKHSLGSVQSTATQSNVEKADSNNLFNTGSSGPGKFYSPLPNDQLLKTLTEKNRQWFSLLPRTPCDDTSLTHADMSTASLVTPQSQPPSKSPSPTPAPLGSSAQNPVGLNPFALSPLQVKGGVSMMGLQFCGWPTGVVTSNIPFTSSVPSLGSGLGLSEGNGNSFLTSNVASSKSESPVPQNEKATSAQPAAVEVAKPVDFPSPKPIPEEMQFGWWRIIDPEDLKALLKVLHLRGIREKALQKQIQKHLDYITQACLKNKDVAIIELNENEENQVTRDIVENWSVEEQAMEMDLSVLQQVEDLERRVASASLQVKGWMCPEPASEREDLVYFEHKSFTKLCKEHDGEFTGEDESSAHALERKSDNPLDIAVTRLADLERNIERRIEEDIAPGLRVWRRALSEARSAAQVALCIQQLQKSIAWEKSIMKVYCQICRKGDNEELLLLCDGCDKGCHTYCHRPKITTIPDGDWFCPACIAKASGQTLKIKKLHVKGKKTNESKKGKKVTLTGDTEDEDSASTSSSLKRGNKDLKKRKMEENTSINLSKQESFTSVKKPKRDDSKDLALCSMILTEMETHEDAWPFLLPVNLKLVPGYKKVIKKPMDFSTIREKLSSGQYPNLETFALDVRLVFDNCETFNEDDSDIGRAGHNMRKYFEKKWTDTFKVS
#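 BAZ2B 50 nM plus b-H3(5-23)K14Ac 50 nM, PBS pH 7.4/0.01% Tween-20, 30 min RT; compound added (max 110 uM), 30 min RT; streptavidin donor/Ni-chelate acceptor beads 10 ug/mL final, 20 min dark; AlphaScreen read.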
# HP1b binding inh = HTS for Inhibitors of HP1-beta Chromodomain Interactions with Methylated Histone Tails | 390,000 tested, 0.56% active | Potency, µM (series often up to 114 µM), hits mostly inhibitors | Chromobox protein homolog 1 (Homo sapiens), P83916 | AlphaScreen HP1-beta / biotin-H3K9me3 peptide binding; further: nearly all actives have a fitted effect of over 70% in size
#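 Compound inhibition of the preformed complex between 50 nM HP1-beta and 50 nM biotinylated H3K9me3 peptide was read by AlphaScreen. Buffer was PBS pH 7.4 with 0.01% Tween-20. Incubations ran 30 min at room temperature, with 10 ug/mL donor/acceptor beads.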
# G9a block = qHTS Assay for Inhibitors of Histone Lysine Methyltransferase G9a; 350,000 tested, 8.8% active; Potency, µM (doses to about 102 µM), most hits filed as inhibitors; G9a H3K9 monomethylation, AlphaScreen, 2 h; Histone-lysine N-methyltransferase EHMT2 (Homo sapiens), Q96KQ7; further: nearly all actives have a fitted effect of over 75% in size
#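 AlphaScreen read-out: biotin-H3K9 peptide (500 nM) methylation by 20 nM enzyme with 20 uM SAM, 2 h at room temperature after 15 min compound preincubation; anti-monomethyl H3K9 antibody plus donor/acceptor beads, 10 min dark.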
# Numbers stand for hits; - = inactive; ? = inconclusive; . = no result given; [ ] = dose if it differs, or a comment. The list is not random: actives were taken first. Their share in the collection is about 9%. The call rests on the fitted dose curve; in most records, active means well fitted curve in the direction sought with a large enough effect; inconclusive means small, poorly fitted or top-dose-only effect, or another doubt; inactive means no such curve, though single readings can be large; an effect the other way counts as inactive or inconclusive.
SMILES,ALOX12 inh,JMJD2A Tudor inh,PLK1 PBD block,BAZ2B block,HP1b binding inh,G9a block
COc1ccc(N2CCCC2)c(NC(=O)COc2ccccc2)c1,-,?,-,?,?,39.8µM
CC(=O)c1cccc(NC(=O)Cn2cnc(S(=O)(=O)N3CCCC3)c2)c1,-,-,-,-,-,-
CCn1cc(C(=O)N2CCN(C(=O)c3ccco3)CC2)c2cc(OC)c(OC)cc2c1=O,-,-,-,-,-,-
Cc1ccc(-c2noc(CN(C(=O)c3cccs3)C3CCCCC3)n2)cc1,-,.,.,.,.,.
COc1ccc(C2=CC3=C(Br)C(=O)C(C)(OC(=O)c4ccc(Cl)nc4)C(=O)C3=CO2)cc1 (configuration not stated),.,79µM,12µM,56µM,50µM,-
COC(=O)C1=C(C)Nc2[nH]c(=S)[nH]c(=O)c2C1c1ccc(OC)cc1 (configuration not stated),25µM,?,?,?,-,8.9µM
CCSc1ncc(Cl)c(C(=O)Nc2ccccc2)n1,-,-,-,-,-,-
CCOC(=O)/C(=N\Nc1cccc(Cl)c1)Sc1nnc(-c2ccc(OC)cc2)n1C,?,-,-,-,-,8.91µM
Cc1ccccc1N1C(S)=C(C#N)C(=O)NC1c1ccco1 (configuration not stated),?,-,?,?,-,.
CCS(=O)(=O)N1N=C(c2ccc(C)cc2)CC1c1cc2ccc(OC)cc2nc1Cl (configuration not stated),-,-,.,-,-,-
Cc1ccc(-c2nc(NCCN3CCOCC3)c3ccccc3n2)cc1,-,-,-,-,-,-
Cc1ccc(S(=O)(=O)N2CCN(C(=O)c3cc(C4CC4)nc4c3cnn4C(C)C)CC2)cc1,?,-,-,-,-,?
OC(c1ccccc1)(c1nc(/C=C/c2ccc(C(F)(F)F)cc2)cs1)C(F)(F)F (configuration not stated),-,.,-,.,.,.
Cc1ccc2cc(C(c3nnnn3C3CCCC3)N(Cc3ccco3)Cc3cccs3)c(=O)[nH]c2c1 (configuration not stated),?,-,-,-,-,28µM
COc1cc(C(F)(F)F)c(C(=O)N(C)Cc2cccc(Cl)c2)cn1,?,-,-,-,-,-
O=C(Cn1c(=O)nc(-c2ccccc2)c2cc(Cl)ccc21)NCc1ccccc1,-,-,.,-,-,-
COc1ccc(CNC(=O)N2CCN(c3cccc(C)c3C)CC2)cc1OC,-,-,-,-,-,-
CCOC(=O)CC1=NN(c2ccccc2)C(=O)C1=c1sc(=C2SC(C)=C(C)N2CC)c(=O)n1CC,-,-,-,.,-,.
CCCC(C)NC(=O)/C=C/c1cccc([N+](=O)[O-])c1 (configuration not stated),-,-,-,-,-,-
CC(=O)Nc1cc2c(=O)n(Cc3ccccc3)c(C)nc2cc1N1CCOCC1,14µM,-,-,?,-,50µM
O=C(Nc1cccc(-c2nc3cccnc3s2)c1)C1c2ccccc2Oc2ccccc21,-,?,-,79.4µM,-,?
Cc1cccc(NC(c2ccccc2C)c2ccc3ccc(C)nc3c2O)n1 (configuration not stated),-,?,.,22µM,-,?
C=CCNC(=O)c1ccc(C2SCC(=O)N2Cc2ccccc2)cc1 (configuration not stated),-,-,-,-,-,50.1µM
C#CCOCCOCCOCCNc1nc(N2CCN(C(=O)C(Cc3ccc(O)cc3)n3cc(C(N)CC(C)C)nn3)CC2)nc(N2CCN(C(=O)C(Cc3cc4ccccc4[nH]3)n3cc(C(N)C(C)CC)nn3)CC2)n1 (configuration not stated),.,.,.,50µM,.,?
CN(C)CCCN(C(=O)c1ccc([N+](=O)[O-])o1)c1nc2cc3c(cc2s1)OCO3,-,-,-,-,-,56µM
SMILES,ALOX12 inh,JMJD2A Tudor inh,PLK1 PBD block,BAZ2B block,HP1b binding inh,G9a block
O=c1c2cc(NC(=S)N3CCCC3)ccc2nc2n1CCCCC2,-,-,-,-,-,-
COCCn1c(COc2ccc(C(C)(C)c3ccccc3)cc2)n[nH]c1=S,16µM,.,.,.,.,.
CCOC(=O)c1ccc2[nH]c3c(c2c1)CCCC3O (configuration not stated),-,-,-,?,-,-[12.7 µM]
CC(SCc1nc2sc3c(c2c(=O)[nH]1)CCCC3)C(=O)Nc1ccccn1 (configuration not stated),?,-,?,-,-,50µM
COC(=O)c1[nH]c2ccc(C)cc2c1NC(=O)CN1CCCC(C)(C)C1,-,-,-,-,-,-[12.7 µM]
O=C(NC(=S)NNC(=O)c1ccccc1F)c1cccnc1,?,16µM,?,-,-,8.9µM
C=CCNc1nnc(SC2CC(=O)N(c3ccc(OC)cc3)C2=O)s1 (configuration not stated),-,45µM,27µM,-,-,8.9µM
CCc1ccc2c(c1)/C(=N/N(C)C(=S)NC)C(=O)N2,-,?,-,10µM,?,-
O=c1cc(CN2CCCCC2)c2cc(O)c(-c3ccccc3)cc2o1,-,.,.,.,.,.
COc1ccc(C(=O)N(Cc2ccco2)Cc2cccs2)c(O)c1,-,-,-,-,-,?
CCOc1ccc(CCNC(=O)CCc2nnc3ccc(N4CCOCC4)nn23)cc1OCC,-,-,-,-,-,.
COC[C@@H]1CN(C(C)C)C[C@H]1c1nc(C2CC2)no1,-,.,.,.,.,.
O=S(=O)(c1ccc(Br)cc1)N1CCOCC1,.,-,.,.,-,.
Cc1nnc(-c2cnn(C)c2N)n1Cc1ccccc1F,-,-,-,-,-,-[12.7 µM]
Cc1nc2ccc(NC(=O)CSc3nnc(C)s3)cc2[nH]1,-,-,-,-,-,40µM
CC(C)N(c1ccccc1)c1ccc(NC(=O)[C@@H]2O[C@H](CO)[C@H](O)[C@H](O)[C@H]2O)cc1,?,.,-,.,.,.
Cc1nc(C)c(C(=O)NNC(=O)Nc2ccc(Cl)cc2)s1,-,-,-,-,-,.
Cc1cccc(Nc2nnc(SCC(=O)Nc3ncc(C(F)(F)F)cc3Cl)s2)c1C,-,-,-,-,-,-
COc1ccc(N2CCN(C(=O)C3CCCN(S(=O)(=O)c4c(C)noc4C)C3)CC2)cc1 (configuration not stated),-,-,-,?,-,32µM
O=C(NCCc1cnc[nH]1)c1cc(-c2ccccc2F)cc2c1OCCN2Cc1cccnc1,-,.,.,.,.,.
CSc1nc(N)c2ncn([C@@H]3O[C@H](COP(=O)(O)OP(=O)(O)O)C(O)[C@H]3O)c2n1 (some centres not stated),.,.,.,.,.,9.5µM
CCOC(=O)C1=C(C)N(c2ccccc2)C(=O)/C1=C\c1cccs1,-,?,-,10µM,28.2µM,?
CC(C)(C)C(=O)CSc1nc2ncc(Br)cc2[nH]1,-,?,-,-,-,50µM
COc1ccc2oc(=O)c(-c3ccccc3C(=O)N3CCOCC3)cc2c1,-,-,-,-,-,?
Fc1ccc(-[n+]2nc(Nc3ccccc3)sc2-c2ccc(OCc3ccccc3)cc2)cc1,40µM,89µM,-,?,-,.
